Results as given in PubChem BioAssay (NCI).
Compounds without any hit were thinned out: in the full panel of roughly 83,000, 20% have a hit.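 Compound tested at a single concentration for 48 hours in 96-well plates; a percent growth value below 10 was scored as active.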 Calls of active or inactive are those of the source.

Tests used:
Test in all cases: NCI-60 one-dose screen, 48 h (100 = growth as untreated, 0 = no growth, -100 = all killed)
Conditions in all cases: 10 µM unless noted
[1] = tested on: DU-145 prostate
[2] = tested on: K-562 leukemia
[3] = tested on: MALME-3M melanoma
[4] = tested on: MDA-MB-231 breast
[5] = tested on: RXF 393 renal
[6] = tested on: SF-268 CNS
[7] = tested on: SF-295 CNS
[8] = tested on: SF-539 CNS
[9] = tested on: UACC-257 melanoma
[10] = tested on: M14 melanoma
[11] = tested on: HCT-15 colon
[12] = tested on: HT29 colon
[13] = tested on: SNB-75 CNS
[14] = tested on: SNB-19 CNS
[15] = tested on: U251 CNS
[16] = tested on: PC-3 prostate
[17] = tested on: SK-MEL-5 melanoma
[18] = tested on: UACC-62 melanoma
[19] = tested on: LOX IMVI melanoma
[20] = tested on: SK-MEL-28 melanoma

Compound | growth [1] | growth [2] | growth [3] | growth [4] | growth [5] | growth [6] | growth [7] | growth [8] | growth [9] | growth [10] | growth [11] | growth [12] | growth [13] | growth [14] | growth [15] | growth [16] | growth [17] | growth [18] | growth [19] | growth [20]
CCSc1ccc(C2C(Br)C(=O)N2c2cc(OC)c(OC)c(OC)c2)cc1 (stereo not given) | 12.3% (inactive) | 8.26% (active) | 70.1% (inactive) | 19.7% (inactive) | 2.05% (active) | 38.7% (inactive) | 15.7% (inactive) | -1.17% (active) | 45.2% (inactive) | 4.2% (active) | 15.2% (inactive) | 2.99% (active) | 51.1% (inactive) | 33.4% (inactive) | 12.1% (inactive) | 20% (inactive) | -11.3% (active) | 29.6% (inactive) | 25.7% (inactive) | 56.7% (inactive)
S=c1ssnc1-c1cc2ccccc2o1 | 97.5% (inactive) | 55.7% (inactive) | 79.8% (inactive) | 91.2% (inactive) | 85.6% (inactive) | 78.8% (inactive) | 75.1% (inactive) | 102% (inactive) | 94.5% (inactive) | 52.4% (inactive) | 71.1% (inactive) | 56.6% (inactive) | 80.8% (inactive) | 82% (inactive) | 91.5% (inactive) | 14.9% (inactive) | 68.7% (inactive) | 86.6% (inactive) | 60.5% (inactive) | 93.2% (inactive)
CN(C)CCCn1c2c(c3cc(-c4ccco4)ccc3c1=O)C(=O)c1ccccc1-2 | 66.8% (inactive) | -75.1% (active) | 113% (inactive) | 53.3% (inactive) | 75.5% (inactive) | 72.3% (inactive) | 82.6% (inactive) | 63.9% (inactive) | 102% (inactive) | 81.2% (inactive) | 54.4% (inactive) | 21% (inactive) | 62.4% (inactive) | 69.2% (inactive) | 80.4% (inactive) | 60% (inactive) | 78.3% (inactive) | 50.9% (inactive) | 60.9% (inactive) | 103% (inactive)
O=C(Nc1cc(Nc2ncccc2-c2ncnc3nc[nH]c23)ccc1F)c1cc(C(F)(F)F)cc(C(F)(F)F)c1 | 20.9% (inactive) | -13.7% (active) | -58.4% (active) | -51.3% (active) | -63.4% (active) | 21.8% (inactive) | -52.8% (active) | -56% (active) | -0.588% (active) | -41.7% (active) | -67% (active) | -23.8% (active) | -39.5% (active) | 13.7% (inactive) | -12.1% (active) | -45.1% (active) | -17.5% (active) | -23.6% (active) | -69.4% (active) | -66.1% (active)
CC1CCCN(CCCCCOc2ccc3oc4ccccc4c(=O)c3c2)C1 (stereo not given) | 85.1% (inactive) | 17.3% (inactive) | 4.45% (active) | 67.8% (inactive) | 60.8% (inactive) | 72.5% (inactive) | 72.9% (inactive) | 77.2% (inactive) | -18.8% (active) | 5.02% (active) | 26.4% (inactive) | 8.93% (active) | 75.8% (inactive) | 83.6% (inactive) | 62.7% (inactive) | 73.7% (inactive) | -59.2% (active) | -26.5% (active) | 33.2% (inactive) | 45% (inactive)
CCCCn1c2cc(OCc3cn(-c4ccc(Cl)cc4)nn3)ccc2c2ccnc(C)c21 | 72.5% (inactive) | 14.4% (inactive) | 53.9% (inactive) | 16.7% (inactive) | 47.6% (inactive) | 74.6% (inactive) | 40.2% (inactive) | 55% (inactive) | 33.6% (inactive) | 40.6% (inactive) | 17.7% (inactive) | 6.28% (active) | 32.8% (inactive) | 56.8% (inactive) | 21.8% (inactive) | 44.7% (inactive) | 38.9% (inactive) | 33% (inactive) | 20.1% (inactive) | 67.9% (inactive)
CCCNc1nc(C)[nH]c(=O)c1S | 91.3% (inactive) | 95% (inactive) | 112% (inactive) | 103% (inactive) | 118% (inactive) | 101% (inactive) | 119% (inactive) | 115% (inactive) | 108% (inactive) | 109% (inactive) | 96.5% (inactive) | 108% (inactive) | 91.2% (inactive) | 93.1% (inactive) | 95% (inactive) | 87.4% (inactive) | 110% (inactive) | 113% (inactive) | 91% (inactive) | 114% (inactive)
COc1cc(C2=N/C(=C\c3cc4ccccc4nc3Oc3ccccc3)C(=O)N2C(=N)N)cc(OC)c1OC | 80.4% (inactive) | 82.3% (inactive) | 57.8% (inactive) | 42.4% (inactive) | 42% (inactive) | 30.7% (inactive) | 55.1% (inactive) | 33.4% (inactive) | 76.4% (inactive) | 74.2% (inactive) | 91.3% (inactive) | 64.2% (inactive) | 6.51% (active) | 32.3% (inactive) | 50.6% (inactive) | 70.4% (inactive) | 83.5% (inactive) | 50% (inactive) | 66.9% (inactive) | 78.4% (inactive)
CN(C)C1=NCCN1 | 108% (inactive) | 95.6% (inactive) | 97.2% (inactive) | 105% (inactive) | 108% (inactive) | 104% (inactive) | 101% (inactive) | 104% (inactive) | 103% (inactive) | 95.7% (inactive) | 108% (inactive) | 88.3% (inactive) | 75.8% (inactive) | 111% (inactive) | 96.9% (inactive) | 80% (inactive) | 103% (inactive) | 102% (inactive) | 99.2% (inactive) | 113% (inactive)
CC(C)(C)CC(C)(C)Cc1ccc(OCCOCC[N+](C)(C)Cc2ccccc2)cc1 | 53.4% (inactive) | 9.56% (active) | -40.2% (active) | -26.7% (active) | 16.5% (inactive) | 20.7% (inactive) | 73.5% (inactive) | 30.9% (inactive) | 2.66% (active) | 7.33% (active) | 97% (inactive) | 9.89% (active) | -9% (active) | -7.68% (active) | 2.86% (active) | 10.1% (inactive) | -98.8% (active) | -36.1% (active) | 10.5% (inactive) | 20.5% (inactive)
COc1ccc([C@H]2[C@@H](F)C(=O)N2c2cc(OC)c(OC)c(OC)c2)cc1F | 9.46% (active) | 9.45% (active) | 74% (inactive) | 19.6% (inactive) | 28.8% (inactive) | 33.1% (inactive) | 18.6% (inactive) | 4.17% (active) | 38.7% (inactive) | 1.91% (active) | 13.6% (inactive) | 3.73% (active) | 50.9% (inactive) | 34.1% (inactive) | 11.9% (inactive) | 23.1% (inactive) | -31.5% (active) | 53.4% (inactive) | 24% (inactive) | 57.7% (inactive)
COc1ccc(/C=C/C(=O)C(CC2CCC2)C(=O)/C=C/c2ccc(OC)c(OC)c2)cc1OC | -23% (active) | 1.54% (active) | -13.6% (active) | 6.65% (active) | -72.5% (active) | 2.31% (active) | -16.6% (active) | -38.2% (active) | -16.7% (active) | 5.19% (active) | -35.4% (active) | -51.1% (active) | 64.7% (inactive) | -13.1% (active) | -68.8% (active) | -8.3% (active) | -76.6% (active) | -65.5% (active) | -75.4% (active) | -4.06% (active)
CCc1c(C(=O)N[C@@H](C(=O)OCc2ccccc2)C(C)O)[nH]c2ccc(Cl)cc12 (stereo not given in full) | 86.5% (inactive) | 104% (inactive) | 69.7% (inactive) | 61.3% (inactive) | 83.8% (inactive) | 84.3% (inactive) | 52.1% (inactive) | 71.4% (inactive) | 109% (inactive) | 88.3% (inactive) | 79.3% (inactive) | 72.8% (inactive) | 19.9% (inactive) | 83.6% (inactive) | 36.3% (inactive) | 82.1% (inactive) | 84.1% (inactive) | 91.4% (inactive) | 81.1% (inactive) | 100% (inactive)
O=Cc1[nH]c(Sc2ccccc2)c2ccccc12 | 83% (inactive) | 35.5% (inactive) | 58.2% (inactive) | 85.1% (inactive) | 75.1% (inactive) | 75% (inactive) | 114% (inactive) | 78.8% (inactive) | 77.7% (inactive) | 81.3% (inactive) | 70.3% (inactive) | 55.4% (inactive) | 42.8% (inactive) | 89.1% (inactive) | 67.5% (inactive) | 46.4% (inactive) | 74% (inactive) | 62.3% (inactive) | 80.5% (inactive) | 92.9% (inactive)
COC(=O)c1cncc(C(=O)Nc2ccc(-n3cnc4ccccc43)cc2)c1 | 105% (inactive) | 94.5% (inactive) | 124% (inactive) | 94% (inactive) | 100% (inactive) | 91.9% (inactive) | 100% (inactive) | 95.9% (inactive) | 104% (inactive) | 102% (inactive) | 100% (inactive) | 96.5% (inactive) | 117% (inactive) | 99.1% (inactive) | 91.4% (inactive) | 92.1% (inactive) | 93.9% (inactive) | 93.4% (inactive) | 96.4% (inactive) | 103% (inactive)
C=C(C)[C@@H]1CC[C@]2(C(=O)O)CC[C@]3(C)[C@H](CC[C@@H]4[C@@]5(C)C[C@@H](CC#Cc6ccccc6)C(=O)C(C)(C)[C@@H]5CC[C@]43C)[C@@H]12 | 37.3% (inactive) | 16.9% (inactive) | 38.1% (inactive) | 55.3% (inactive) | 71.5% (inactive) | 50% (inactive) | 34.8% (inactive) | 49.1% (inactive) | 60.5% (inactive) | 36.5% (inactive) | 18.8% (inactive) | 23.9% (inactive) | 65.1% (inactive) | 46.3% (inactive) | 27.8% (inactive) | 35.3% (inactive) | 32% (inactive) | 42.4% (inactive) | 45.1% (inactive) | 45.1% (inactive)
